Records with an inconclusive call do not appear. Calls of active or inactive are those of the source. Unless noted, the call rests on the fitted dose curve; in most records, active means well fitted curve in the direction sought with a large enough effect in the repeat runs; inconclusive means weak or mixed curves; inactive means no such curve, though single readings can be large; an effect the other way counts as inactive or inconclusive.
Experiments:
[1] = target: Aryl hydrocarbon receptor (Homo sapiens) (UniProt P35869); assay: qHTS assay to identify small molecule that activate the aryl hydrocarbon receptor (AhR) signaling pathway (AID 743085); further: nearly all actives have a fitted effect of over 15% in size; further: potency means the concentration at half of the fitted maximal effect;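 on activation: HG2L7.5c1 human HepG2 liver cells with stably integrated DRE-driven firefly reporter; series mostly up to about 70 µM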
Chain of Aryl hydrocarbon receptor (Homo sapiens) (P35869 whole entry, looked up): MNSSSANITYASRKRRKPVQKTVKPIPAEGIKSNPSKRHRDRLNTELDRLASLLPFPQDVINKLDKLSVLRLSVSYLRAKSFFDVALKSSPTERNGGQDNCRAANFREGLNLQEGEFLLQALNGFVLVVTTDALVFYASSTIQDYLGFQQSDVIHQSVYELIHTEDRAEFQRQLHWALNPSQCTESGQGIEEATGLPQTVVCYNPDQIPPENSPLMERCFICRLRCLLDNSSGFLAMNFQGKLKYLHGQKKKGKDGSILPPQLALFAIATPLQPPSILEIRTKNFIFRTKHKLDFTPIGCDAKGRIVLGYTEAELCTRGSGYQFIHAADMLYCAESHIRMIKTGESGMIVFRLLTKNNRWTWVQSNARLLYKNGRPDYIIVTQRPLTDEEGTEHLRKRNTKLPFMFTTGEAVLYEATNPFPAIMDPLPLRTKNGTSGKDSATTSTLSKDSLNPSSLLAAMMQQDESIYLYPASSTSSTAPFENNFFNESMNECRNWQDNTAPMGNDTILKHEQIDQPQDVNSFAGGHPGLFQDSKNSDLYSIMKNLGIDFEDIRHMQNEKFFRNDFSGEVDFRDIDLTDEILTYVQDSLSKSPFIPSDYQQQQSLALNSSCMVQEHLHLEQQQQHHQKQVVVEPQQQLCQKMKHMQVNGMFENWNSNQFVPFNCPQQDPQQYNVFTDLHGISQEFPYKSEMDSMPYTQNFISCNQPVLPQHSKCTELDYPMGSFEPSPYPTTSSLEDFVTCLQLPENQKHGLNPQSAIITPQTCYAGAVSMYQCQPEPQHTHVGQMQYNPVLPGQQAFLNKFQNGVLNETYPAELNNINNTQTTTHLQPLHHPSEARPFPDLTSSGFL
Method in brief: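 24 h compound exposure, 37C, HepG2-derived HG2L7.5c1 cells with DRE-responsive luciferase. Readouts: fluorescence viability, then luminescence at room temperature after 30 min.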

[2] = qHTS assay to identify small molecule that activate the aryl hydrocarbon receptor (AhR) signaling pathway - cell viability counter screen (AID 743086);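 further: HepG2 liver cells carrying the AhR DRE luciferase reporter; series mostly up to about 70 µM; nearly all actives have a fitted effect of over 45% in size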
Method in brief: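 HepG2-AhR-luc (HG2L7.5c1) cells, 4000/well, treated 24 h at 37 C with compound; viability measured as CellTiter-Fluor fluorescence after 30 min in the same wells as the luciferase read.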

[3] = target: Peroxisome proliferator-activated receptor gamma (Homo sapiens) (UniProt P37231); assay: qHTS assay to identify small molecule agonists of the peroxisome proliferator-activated receptor gamma (PPARg) signaling pathway (AID 743094; active means well fitted activation curve with a large enough effect in the signal ratio in the repeat runs, not every such curve was filed as active; the % refers to the signal ratio)
Chain of Peroxisome proliferator-activated receptor gamma (Homo sapiens) (P37231 whole entry, looked up): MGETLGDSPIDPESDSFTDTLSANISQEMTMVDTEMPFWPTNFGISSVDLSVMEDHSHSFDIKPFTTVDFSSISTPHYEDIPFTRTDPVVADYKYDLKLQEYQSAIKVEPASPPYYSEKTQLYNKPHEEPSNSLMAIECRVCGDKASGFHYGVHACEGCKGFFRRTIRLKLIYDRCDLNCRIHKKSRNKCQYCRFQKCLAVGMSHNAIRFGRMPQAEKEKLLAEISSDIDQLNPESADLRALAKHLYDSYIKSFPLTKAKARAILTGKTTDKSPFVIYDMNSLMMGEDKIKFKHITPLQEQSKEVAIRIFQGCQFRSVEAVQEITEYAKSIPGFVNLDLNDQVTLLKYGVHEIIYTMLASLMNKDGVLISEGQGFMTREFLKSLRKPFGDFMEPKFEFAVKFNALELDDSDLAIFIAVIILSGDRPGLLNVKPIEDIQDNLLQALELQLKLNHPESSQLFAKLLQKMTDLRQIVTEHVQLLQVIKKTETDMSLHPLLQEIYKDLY
Method in brief: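 Beta-lactamase FRET fluorescence was the read-out after a 1 h room-temperature substrate step, following 17 h compound treatment at 37C of HEK293H cells expressing a UAS-driven bla reporter responsive to PPARg.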

[4] = target: Peroxisome proliferator-activated receptor gamma (Homo sapiens) (UniProt P37231); assay: qHTS assay to identify small molecule antagonists of the peroxisome proliferator-activated receptor gamma (PPARg) signaling pathway (AID 743191; calls by dose curve; further: series mostly up to about 63 µM; nearly all actives have a fitted effect of over 30% in size)
Method in brief: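 GeneBLAzer PPARg UAS-bla HEK293H cells, 5 h post-plating, exposed to compounds 17 h at 37C. LiveBLAzer B/G FRET substrate added for 1 h at room temperature; beta-lactamase reporter read by fluorescence intensity.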

[5] = qHTS assay to identify small molecule antagonists of the peroxisome proliferator-activated receptor gamma (PPARg) signaling pathway - cell viability counter screen (AID 743194); details: Potency: co-treated with 50 nM rosiglitazone; further: nearly all actives have a fitted effect of over 55% in size
Method in brief: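 Cytotoxicity counter screen in PPARg-bla HEK293H cells, same wells as reporter assay. Compounds plus 50 nM rosiglitazone (final) for 17 h at 37 C, then viability read by CellTiter-Glo luminescence.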

[6] = qHTS assay for small molecule agonists of the antioxidant response element (ARE) signaling pathway (AID 743202; active means well fitted activation curve with a large enough effect in the signal ratio in the repeat runs, not every such curve was filed as active; the % refers to the signal ratio)
Method in brief: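 ARE-bla HepG2 cells (beta-lactamase reporter under the antioxidant response element), plated 5 hours, then exposed to compounds 16 hours at 37 C. LiveBLAzer B/G FRET substrate added for 2 hours at room temperature; fluorescence intensity read.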

[7] = qHTS assay for small molecule agonists of the antioxidant response element (ARE) signaling pathway - cell viability counter screen (AID 743203; calls by dose curve; further: nearly all actives have a fitted effect of over 55% in size)
Method in brief: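 HepG2 cells carrying ARE-driven beta-lactamase; 2,000 cells/well; 5 hrs plating; compound pinned from DMSO; 16 hrs 37C/5% CO2; CellTiter-Glo added; 30 min RT; luminescence.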

[8] = qHTS assay for small molecule activators of the heat shock response signaling pathway (AID 743210; active means well fitted activation curve with a large enough effect in the signal ratio in the repeat runs, with a control signal flat, not every such curve was filed as active; the % refers to the signal ratio; further: series mostly up to about 63 µM)
Method in brief: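 HSE-bla HeLa cells (beta-lactamase reporter under heat shock response elements), plated overnight, then exposed to compounds 5 h at 37 C; LiveBLAzer B/G FRET substrate added, 2.5 h at room temperature, fluorescence intensity read.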

[9] = qHTS assay to identify small molecule agonists of the peroxisome proliferator-activated receptor delta (PPARd) signaling pathway - cell viability counter screen (AID 743211); further: nearly all actives have a fitted effect of over 55% in size
Method in brief: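 Luminescent ATP viability assay (CellTiter-Glo, 30 min RT) in UAS-bla HEK293H cells carrying the PPAR delta reporter construct, 3000 cells/well, after a 17 h compound treatment at 37 C.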

[10] = target: Peroxisome proliferator-activated receptor delta (Homo sapiens) (UniProt Q03181); assay: qHTS assay to identify small molecule agonists of the peroxisome proliferator-activated receptor delta (PPARd) signaling pathway (AID 743212; calls by dose curve)
Chain of Peroxisome proliferator-activated receptor delta (Homo sapiens) (Q03181 whole entry, looked up): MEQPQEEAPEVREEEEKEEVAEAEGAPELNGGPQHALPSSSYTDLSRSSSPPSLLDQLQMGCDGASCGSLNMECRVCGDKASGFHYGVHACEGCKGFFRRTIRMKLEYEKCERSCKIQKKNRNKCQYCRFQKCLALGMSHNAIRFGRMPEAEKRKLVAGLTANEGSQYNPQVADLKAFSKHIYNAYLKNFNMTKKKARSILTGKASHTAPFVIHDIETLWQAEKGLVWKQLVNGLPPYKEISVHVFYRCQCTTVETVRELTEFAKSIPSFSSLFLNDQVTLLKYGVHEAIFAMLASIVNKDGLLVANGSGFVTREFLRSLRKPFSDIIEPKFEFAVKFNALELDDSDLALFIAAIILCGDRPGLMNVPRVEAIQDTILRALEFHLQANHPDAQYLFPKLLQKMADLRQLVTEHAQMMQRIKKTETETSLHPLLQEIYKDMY
Method in brief: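 GeneBLAzer UAS-bla HEK293H cells carrying a PPARδ construct were exposed to compounds at 37 °C. Beta-lactamase activity was read by FRET fluorescence after 2 h at room temperature with LiveBLAzer B/G substrate.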

[11] = target: Peroxisome proliferator-activated receptor delta (Homo sapiens) (UniProt Q03181); assay: qHTS assay to identify small molecule antagonists of the peroxisome proliferator-activated receptor delta (PPARd) signaling pathway (AID 743215; active means well fitted inhibition curve with a large enough effect in the signal ratio in the repeat runs, not every such curve was filed as active; the % refers to the signal ratio;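 further: cells stimulated with agonist L165041 at 300 nM final during compound exposure; series mostly up to about 62 µM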)
Method in brief: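 Read-out is beta-lactamase FRET fluorescence, measured 2 h after substrate addition at room temperature. Beforehand, UAS-bla HEK293H cells carrying the PPARd reporter were exposed to compounds with L165041 at 300 nM final for 17 h at 37 C.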

[12] = qHTS assay to identify small molecule agonists of the farnesoid-X-receptor (FXR) signaling pathway - cell viability counter screen (AID 743218); further: nearly all actives have a fitted effect of over 45% in size
Method in brief: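 HEK 293T FXR-bla cells; 5 h pre-incubation, 16 h compound exposure at 37 C; LiveBLAzer substrate 2 h RT, then CellTiter-Glo 30 min RT, luminescence.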

[13] = qHTS assay to identify small molecule antagonists of the farnesoid-X-receptor (FXR) signaling pathway - cell viability counter screen (AID 743221; active means well fitted cell-killing curve with a large enough effect in the repeat runs, not every such curve was filed as active; further: nearly all actives have a fitted effect of over 50% in size)
Method in brief: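 In GeneBLAzer FXR-UAS-bla HEK 293T cells stimulated with 50 uM chenodeoxycholic acid (final), compounds acted for 16 h at 37 C. Viability was assessed afterwards by CellTiter-Glo luminescence.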

[14] = target: Vitamin D3 receptor (Homo sapiens) (UniProt P11473); assay: qHTS assay to identify small molecule agonists of the vitamin D receptor (VDR) signaling pathway (AID 743222; calls by dose curve)
Chain of Vitamin D3 receptor (Homo sapiens) (P11473 whole entry, looked up): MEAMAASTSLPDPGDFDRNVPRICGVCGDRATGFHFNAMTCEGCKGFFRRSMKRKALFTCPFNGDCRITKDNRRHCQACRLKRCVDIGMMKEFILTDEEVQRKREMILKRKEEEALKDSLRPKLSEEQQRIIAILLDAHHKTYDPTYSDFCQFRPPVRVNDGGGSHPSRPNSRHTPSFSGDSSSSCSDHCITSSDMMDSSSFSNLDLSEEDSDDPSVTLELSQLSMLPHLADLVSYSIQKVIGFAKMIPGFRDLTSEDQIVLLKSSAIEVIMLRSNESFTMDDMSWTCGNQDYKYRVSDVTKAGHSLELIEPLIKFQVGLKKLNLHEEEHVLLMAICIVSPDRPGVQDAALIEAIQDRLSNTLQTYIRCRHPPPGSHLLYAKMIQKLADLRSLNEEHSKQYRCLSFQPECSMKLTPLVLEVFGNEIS
Method in brief: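 VDR-bla cells, 2,000/well; 4 h preincubation 37C; cpd (DMSO) 16 h; LiveBLAzer B/G substrate 2 h RT; fluorescence intensity read.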

[15] = target: Vitamin D3 receptor (Homo sapiens) (UniProt P11473); assay: qHTS assay to identify small molecule antagonists of the vitamin D receptor (VDR) signaling pathway (AID 743223; active means well fitted inhibition curve with a large enough effect in the signal ratio in the repeat runs, not every such curve was filed as active; the % refers to the signal ratio)
Method in brief: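 Agonist 1alpha,25-dihydroxyvitamin D3 (3 nM in well) was added with each compound to VDR-bla cells preincubated 4 h. Cells stood 16 h at 37C, then FRET substrate 2 h at room temperature; fluorescence intensity recorded.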

[16] = qHTS assay to identify small molecule agonists of the vitamin D receptor (VDR) signaling pathway - cell viability counter screen (AID 743224); further: series mostly up to about 63 µM; nearly all actives have a fitted effect of over 50% in size
Method in brief: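 Luminescence from CellTiter-Glo, read after 30 min at room temperature, reports viability of VDR-bla cells treated with compounds for 16 h at 37C in the wells used for the beta-lactamase FRET read.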

[17] = qHTS assay for small molecule activators of the heat shock response signaling pathway - cell viability counter screen (AID 743209); further: nearly all actives have a fitted effect of over 50% in size
Method in brief: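 Luminescence from CellTiter-Glo, added after the beta-lactamase FRET read, gave the viability signal. Cells were HSE-bla HeLa treated with DMSO-dissolved compounds for 5 h at 37 C following overnight plating.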

[18] = target: Bile acid receptor (Homo sapiens) (UniProt Q96RI1); assay: qHTS assay to identify small molecule antagonists of the farnesoid-X-receptor (FXR) signaling pathway (AID 743217; active means well fitted inhibition curve with a large enough effect in the signal ratio in the repeat runs, not every such curve was filed as active; the % refers to the signal ratio)
Chain of Bile acid receptor (Homo sapiens) (Q96RI1 whole entry, looked up): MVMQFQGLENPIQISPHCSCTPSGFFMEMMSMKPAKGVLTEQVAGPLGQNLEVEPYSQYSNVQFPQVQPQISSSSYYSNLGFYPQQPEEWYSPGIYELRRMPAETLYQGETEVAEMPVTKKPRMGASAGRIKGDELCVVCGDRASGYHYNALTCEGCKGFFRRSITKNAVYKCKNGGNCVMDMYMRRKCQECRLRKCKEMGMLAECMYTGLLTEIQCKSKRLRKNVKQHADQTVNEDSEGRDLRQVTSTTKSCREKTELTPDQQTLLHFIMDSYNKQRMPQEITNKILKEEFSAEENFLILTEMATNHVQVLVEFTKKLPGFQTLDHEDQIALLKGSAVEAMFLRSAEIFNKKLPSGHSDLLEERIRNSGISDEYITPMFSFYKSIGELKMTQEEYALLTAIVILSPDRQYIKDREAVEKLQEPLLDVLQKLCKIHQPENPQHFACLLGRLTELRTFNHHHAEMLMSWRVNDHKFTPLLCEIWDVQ
Method in brief: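 HEK 293T FXR-UAS-bla, 5000 cells/well; compound + CDCA 50 uM final; 16 h, 37 °C; B/G FRET substrate 2 h RT; fluorescence.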

[19] = target: Bile acid receptor (Homo sapiens) (UniProt Q96RI1); assay: qHTS assay to identify small molecule agonists of the farnesoid-X-receptor (FXR) signaling pathway (AID 743220; active means well fitted activation curve with a large enough effect in the signal ratio in the repeat runs, not every such curve was filed as active; the % refers to the signal ratio)
Method in brief: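 Beta-lactamase reporter under UAS control in GeneBLAzer FXR HEK 293T cells (5000/well) measured with LiveBLAzer FRET substrate after 2 h at room temperature. Compound exposure lasted 16 h at 37C.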

[20] = qHTS assay to identify small molecule antagonists of the peroxisome proliferator-activated receptor delta (PPARd) signaling pathway - cell viability counter screen (AID 743213); further: nearly all actives have a fitted effect of over 50% in size
Method in brief: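 HEK293H cells with the PPARd UAS-bla reporter, co-treated 17 h at 37 C with compounds and L165041 (300 nM final), were lysed with CellTiter-Glo. Luminescence indicated viable cell content.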
On the % scale 0 is the no-effect control and ±100 the full control effect.

OCC(Cl)CCl (stereo unspecified)
inactive: Potency [1] | Potency [2] | outcome [3] | Potency [4] | Potency [5] | Potency [6] | Potency [7] | Potency [8] | Potency [9] | outcome [10] | Potency [11] | Potency [12] | Potency [13] | outcome [14] | outcome [15] | Potency [16]

CN(C)CCc1c[nH]c2cccc(OP(=O)(O)O)c12
inactive: Potency [1] | Potency [2] | outcome [3] | Potency [4] | Potency [5] | Potency [6] | Potency [7] | Potency [17] | Potency [8] | Potency [9] | outcome [10] | Potency [11] | outcome [18] | Potency [12] | outcome [19] | Potency [16]

O=c1[nH]oc2c1CCNC2
inactive: Potency [1] | Potency [2] | outcome [3] | Potency [4] | Potency [5] | Potency [6] | Potency [7] | Potency [17] | Potency [8] | Potency [9] | Potency [20] | Potency [11] | Potency [12] | Potency [13] | Potency [16]

Clc1ccc(C(Cl)(Cl)Cl)cn1
inactive: Potency [2] | outcome [3] | Potency [4] | Potency [6] | Potency [17] | Potency [8] | Potency [9] | outcome [10] | Potency [20] | Potency [11] | outcome [18] | Potency [12] | outcome [19] | Potency [13] | outcome [14] | Potency [16]
active: Potency [1] 48.6 µM

CCN(CC)C1CCCCC1
inactive: Potency [1] | Potency [2] | outcome [3] | Potency [4] | Potency [5] | Potency [6] | Potency [7] | Potency [17] | Potency [8] | Potency [9] | outcome [10] | Potency [20] | Potency [11] | outcome [18] | Potency [12] | outcome [19] | outcome [14] | outcome [15] | Potency [16]

NC(=O)CS(=O)C(c1ccccc1)c1ccccc1 (stereo unspecified)
inactive: Potency [1] | Potency [2] | outcome [3] | Potency [4] | Potency [5] | Potency [6] | Potency [7] | Potency [17] | Potency [8] | Potency [9] | Potency [20] | Potency [12] | Potency [16]

COc1ccc2c(C(=O)c3ccc(Cl)cc3)c(C)n(CC(=O)O)c2c1
inactive: Potency [2] | outcome [3] | Potency [4] | Potency [6] | Potency [7] | Potency [17] | Potency [8] | outcome [10] | Potency [20] | Potency [11] | outcome [18] | outcome [19] | Potency [16]
active: Potency [1] 33.5 µM

Clc1cc2c(cc1Cl)Oc1cc(Cl)c(Cl)cc1O2
inactive: viability change, negative = cytotoxic [2] -4.26% [at 0.341 µM] | activation [3] -9.85% [at 0.285 µM] | ratio activity, negative = inhibition [4] -3.27% [at 0.275 µM] | activity change, negative = cytotoxicity [5] 15.5% [at 0.275 µM, co-treated with 50 nM rosiglitazone] | viability change, negative = cytotoxic [7] -8.47% [at 0.338 µM] | activity change, negative = cytotoxicity [17] -11.9% [at 0.275 µM] | activation [8] -0.0962% [at 0.275 µM] | activity change, negative = cytotoxicity [9] -2.8% [at 0.275 µM] | activation [10] 7.23% [at 0.275 µM] | ratio activity, negative = inhibition [11] -14.9% [at 0.278 µM] | activity change, negative = inhibition [18] -0.544% [at 0.275 µM] | viability change, negative = cytotoxic [12] -3.37% [at 0.275 µM] | activation [14] 3.98% [at 0.275 µM] | activity change, negative = inhibition [15] -1.31% [at 0.281 µM] | activity change, negative = cytotoxicity [16] -0.698% [at 0.275 µM]
active: Potency [1] 0.0011 µM

From PubChem BioAssay (Tox21)
